# Measured values reported in PubChem BioAssay (NCI).
# Several values for one entry are separate records, joined by “and”; a condition that tells them apart may be missing. Identical values can stand only once. The panel holds about 83,000 compounds, 20% with a hit somewhere; the sample as a whole holds those more often.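 Testing used 96-well plates and a 48-hour single-concentration exposure. Example: -40 means 40% of the starting cells died.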 Activity calls are given as the source filed them. How the source made its calls: active means growth percent below 10; inactive means the rest.
# System: OVCAR-3 ovarian
# Experiment: NCI-60 one-dose screen, 48 h (100 = growth as untreated, 0 = no growth, -100 = all killed)
# Conditions: 100 µM
row,Structure (SMILES),growth
1,CCN(Cc1ccccc1)c1ccc(/C=C2\COc3ccccc3C2=O)cc1,19.1% (inactive)
2,CC(=O)/C=C/c1ccc(OCc2ccc(C(C)(C)C)cc2)cc1,47.1% (inactive)
3,CC(=O)/C=C/c1ccc(N(CCO)Cc2ccc(C(C)(C)C)cc2)cc1,-95% (active)
4,O=C(/C=C/c1cccc(Oc2ccc(Cl)cc2)c1)c1ccccc1,-94.3% (active)
5,COc1ccc(C(=O)/C=C/c2ccc(OCc3cccc(C(F)(F)F)c3)c(OC)c2)cc1OC,-10.3% (active)
6,CC(=O)/C=C/c1ccc(OCc2ccc(Cl)cc2)cc1,50.7% (inactive)
7,COc1ccc(C(=O)/C=C/c2ccc(OCc3ccc(Cl)cc3)cc2)cc1OC,-45.2% (active)
8,CC(=O)/C=C/c1ccc(N(C)Cc2ccc(C(C)(C)C)cc2)cc1,-93.2% (active)

# System: HS 578T breast
# Experiment: as above
# Conditions: 10 µM
row,Structure (SMILES),growth
1,CCN(Cc1ccccc1)c1ccc(/C=C2\COc3ccccc3C2=O)cc1,96% (inactive)
2,CC(=O)/C=C/c1ccc(OCc2ccc(C(C)(C)C)cc2)cc1,75.5% (inactive)
3,CC(=O)/C=C/c1ccc(N(CCO)Cc2ccc(C(C)(C)C)cc2)cc1,65% (inactive)
4,O=C(/C=C/c1cccc(Oc2ccc(Cl)cc2)c1)c1ccccc1,97.5% (inactive)
5,COc1ccc(C(=O)/C=C/c2ccc(OCc3cccc(C(F)(F)F)c3)c(OC)c2)cc1OC,98.2% (inactive)
6,CC(=O)/C=C/c1ccc(OCc2ccc(Cl)cc2)cc1,97.3% (inactive)
7,COc1ccc(C(=O)/C=C/c2ccc(OCc3ccc(Cl)cc3)cc2)cc1OC,93.5% (inactive)
8,CC(=O)/C=C/c1ccc(N(C)Cc2ccc(C(C)(C)C)cc2)cc1,87.1% (inactive)

# Same assay, conditions: 10 µM unless noted
row,Structure (SMILES),growth
1,CCOC(=O)c1ccc(Nc2ncnc3c2cnn3-c2cccc(F)c2)cc1,95.9% (inactive)
2,O=S(=O)(O)c1ccc(N=Nc2ccc(N=Nc3cccc4ccccc34)c(S(=O)(=O)O)c2)cc1,104% (inactive)
3,CC[C@@H]1NC(=O)[C@H]([C@H](O)[C@H](C)C/C=C/c2ccc(CN3C(=O)C(C)=C(C)C3=O)cc2)N(C)C(=O)[C@H](C(C)C)N(C)C(=O)[C@H](CC(C)C)N(C)C(=O)[C@H](CC(C)C)N(C)C(=O)[C@@H](C)NC(=O)[C@H](C)NC(=O)[C@H](CC(C)C)N(C)C(=O)[C@H](C(C)C)NC(=O)[C@H](CC(C)C)N(C)C(=O)CN(C)C1=O,83.9% (inactive)
4,COc1nc(=O)n(C2C=CC(=O)O2)cc1F (stereo not given),94.4% (inactive)
5,COc1ccc(-c2csc(NC(=O)CN3CCN(CCO)CC3)n2)cc1NS(=O)(=O)c1cccc2c(N(C)C)cccc12,65.7% (inactive)
6,O=C1/C(=C/c2ccc(-c3cccc(C(F)(F)F)c3)o2)SC(=S)N1CCc1ccc(O)cc1,69.4% (inactive)
7,BrC1=C(Br)C(Br)(Br)C(Br)=C1Br,118% (inactive)
8,OCc1cc(CN2CCCCC2)c(O)c2ncccc12,85.6% (inactive)
9,COc1ccc(C2=C(CN)C(O)NC(=NCC(=O)c3ccc4ccccc4c3)N2)cc1 (stereo not given),116% (inactive)
10,N#CSc1c[nH]c2ccc(/C=C/C(=O)/C=C(/C=C/c3ccc4[nH]cc(SC#N)c4c3)OB(F)F)cc12,26.8% (inactive)
11,COc1ccc(Oc2nc(Nc3ccc(N4CCOCC4)cc3)ncc2NC(=O)c2cc(OC)cc(OC)c2)cc1,76.7% (inactive)
12,COc1ccc2c(c1)oc1c(C)c3c(c(C)c12)C(=O)N(Nc1ccccc1)C3=O,105% (inactive)
13,COc1ccc(/C=C2/C(=O)N=C3N2NC(c2ccccc2)=CN3c2ccccc2)cc1,95.4% (inactive)
14,O=C1/C(=C/c2ccccc2[N+](=O)[O-])Cc2ccccc21,32.3% (inactive) and 71.2% (inactive)
15,COc1ccc2c(c1)CCNC21C(=O)Nc2c(Br)cc(Br)cc21 (stereo not given),94.8% (inactive)
16,O=C(N/N=C/c1ccc(O)cc1O)c1cccc(Nc2ccnc(C(F)(F)F)c2)c1,44.8% (inactive)
17,O=C(c1cccc(Br)c1)N1CCN(c2ccnc3cc(Cl)ccc23)CC1,112% (inactive)
18,CCCCCC#CC1OC23CCCCC2C(C#N)(C(=N)O3)C1(C#N)C#N (stereo not given),94.1% (inactive)
19,COc1ccc(-c2c[nH]c(C(=O)O)c2-c2cc(OC)c(OC)c(OC)c2)cc1,9.64% (active)
20,NC(N)=NC(N)=NCCCc1ccco1,109% (inactive)
21,CN1Cn2c(ccc2C(F)(F)F)C(=O)CS1(=O)=O,106% (inactive)
22,CCCc1cc(C(N)=S)ccn1,125% (inactive)
23,C#CCn1cnc2cnc(Nc3cccc(NC(=O)CCl)c3)nc21,10.4% [6.25 µM] (inactive)
24,CC1=C2[C@@H](CC1)[C@]1(C)O[C@@](C3CC3)(C[C@H]1OC(=O)CO)[C@H]2OC(=O)/C=C/c1ccccc1,-14.6% (active)
25,CCCn1nc(C(=O)N2CCCCC2)c2c1CCC(N1CCC(c3ccncc3)CC1)C2 (stereo not given),103% (inactive)
26,Cc1c(O)c(O)cc2c3c(oc12)CC(c1ccc2c(c1)OCO2)CC3=O (stereo not given),92.2% (inactive)
27,COc1ccc(Nc2nn3c(SCC(=O)c4ccc(C)cc4)nnc3s2)cc1,92.2% (inactive)
28,N#Cc1c(-c2cccc(F)c2)cc(-c2cccnc2)[nH]c1=O,104% (inactive)
29,O=[N+]([O-])c1ccc2[nH]c3nccc(NCc4cccc(Cl)c4)c3c2c1,17.5% (inactive)
